The list is not random: actives were taken first. Their share in the collection is about 3.1%.
Beta cell apopt: beta cell apoptosis inhibition; AID 435005; 300,000 compounds, 0.8% hits; INS-1E cytokine-induced death, ATP luminescence, 48 h; percent of positive-control rescue, neutral wells zero; protection from apoptosis, % (test concentration not listed);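 active = Every replicate reaches about 75%, or at least half do and their mean reaches it too, limit read from the data; inconclusive = At least half of replicates reach the limit but their mean does not; inactive = Under half of replicates reach the limit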;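 note: 0% = cytokine-treated negative control wells and 100% = positive control rescue; higher means more ATP so stronger rescue from cytokine killing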
PP5 primary: PP5 (human) phosphatase inhibition; P53041; purified PP5c, OMFP substrate fluorescence; inhibition, % at 6.7 µM; 320,000 compounds, 0.18% hits;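 active = inhibition above the campaign's mean inhibition across all tested compounds plus 3 SD, cut at about 9.5% in these data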;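 note: 0% = DMSO only and 100% = 100 µM cantharidin control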
SKKanGAS inh: SKKanGAS growth inhibition. S. pyogenes SKKanGAS, kanamycin growth, BacTiter-Glo, 6 h. inhibition, % at 7.5 µM. 300,000 compounds, 1.3% hits;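 active = mean replicate score, as percent of positive control median, at least 50; inconclusive = mean below 50 but one replicate at or above 50; inactive = mean and every replicate below 50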;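 note: strain carries kanamycin resistance gene driven by streptokinase promoter and grows in 40 µg/ml kanamycin; loss of luminescence reflects streptokinase promoter inhibition or plain growth inhibition; 0% = median of DMSO wells and 100% = positive control at its reference dose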
PP1 counter: blocks human PP1-alpha phosphatase, a PP5 counter-screen | purified PP1alpha, OMFP fluorescence | 320,000 compounds, 0.9% hits | AID 2235 | inhibition, % at 6.7 µM | P62136;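 active = inhibition above the mean inhibition of all tested compounds plus 3 SD, computed separately for each screening campaign, cut at about 15% in these data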
Target sequence (P62136 whole entry, looked up): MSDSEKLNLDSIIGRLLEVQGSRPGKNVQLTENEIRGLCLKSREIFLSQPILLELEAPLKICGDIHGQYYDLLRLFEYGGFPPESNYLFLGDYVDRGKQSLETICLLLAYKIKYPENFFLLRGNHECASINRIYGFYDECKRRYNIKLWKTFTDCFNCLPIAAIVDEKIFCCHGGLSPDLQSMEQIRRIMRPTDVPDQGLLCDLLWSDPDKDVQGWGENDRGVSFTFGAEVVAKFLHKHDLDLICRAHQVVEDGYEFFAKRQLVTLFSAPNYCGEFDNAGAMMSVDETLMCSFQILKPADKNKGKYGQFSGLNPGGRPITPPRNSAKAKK
CSC inhib: cancer stem cell inhibition | inhibition, % at 7.5 µM | cancer stem cell-like cells viability, luminescence | 300,000 compounds, 1.1% hits; in the data active = inhibition above about 75%; inconclusive = no clear call, values can overlap the other calls; tested in HMLE shEcad cells
* = called active by the depositor; u = inconclusive; x = no result shown; ! = a repeat was not active.

SMILES	Beta cell apopt	PP5 primary	SKKanGAS inh	PP1 counter	CSC inhib
Cc1ccc(Cn2c(C(C)Nc3nc(-c4ccc(Cl)c([N+](=O)[O-])c4)cs3)nc3cc(C(F)(F)F)ccc32)cc1 (stereo not given)	2.5	-7.2	36.6	-4.8	26.1
O=c1cnn(Cc2ccc(F)cc2)c2ccccc12	-0.5	2.0	-4.0	2.7	-22.3
Fc1ccc(-c2nc3c(-c4ccc(Cl)cc4)cnn3cc2CCN2CCOCC2)cc1	13.1	-1.6	-2.9	1.1	21.9
CCOC(=O)c1cc(-c2ccc(OC(F)F)cc2)nc2c1c(=O)[nH]c(=O)n2C	2.0	-1.9	99.7*	-13.1	18.0
COC(=O)c1cc(C)nc2c1C(=O)C(=O)C=C2N1CCOCC1	103.7*	7.3	45.2	15.7*	50.6
CCOc1cc(/C=C2\CN(CC)C/C(=C\c3ccc(O)c(OCC)c3)C2=O)ccc1O	x	2.6	6.2	5.4	x
CC(O)CC(C(=O)NNc1ccccc1)C(=O)NNc1ccccc1 (stereo not given)	x	1.4	1.0	-1.1	91.6*
COc1ccccc1C(=O)OCC(=O)Nc1ccccc1OC(F)F	-4.8	0.9	-2.5	-3.8	-20.8
Cc1ccc(CNC(=O)c2cc3c(=O)n4ccccc4nc3n(Cc3ccco3)c2=N)cc1	2.0	-0.7	6.3	-1.4	70.1
COc1ccc(OC)c(/C=N\NC(=O)c2ccc(-c3ccccc3)cc2)c1	0.2	x	x	x	-2.3
COc1ccc(C2/C=C\CN(C(=O)Nc3ccccc3-c3ccccc3)CC(=O)N2Cc2ccc(F)cc2)cc1 (stereo not given)	2.5	5.1	31.4	16.0*	15.2
CCCCOC(=O)CCCN1C(=O)/C(=C2\SC(=S)N(CCCC(=O)OCCCC)C2=O)SC1=S	-6.9	-1.2	-0.6	-3.6	-12.4
O=C(O/N=C1/CCCc2occc21)c1ccc(Cl)cc1Cl	-6.1	0.5	22.2	0.6	-7.7
CCC[C@@H](CN1CCC[C@H]1CN1C(N)=NC[C@@H]1Cc1ccccc1)N1C[C@@H]([C@H](C)CC)N(CCCC2CCCC2)C1=N	100.6*	x	x	x	x
COc1cc2c(cc1OC)-c1c(OC)c(OC)cc3ccnc(c13)C2=O	112.3*	2.5	12.2	7.8	61.1
COc1ccc(N(CC(=O)Nc2ccccc2C(N)=O)S(=O)(=O)c2ccc(C)c([N+](=O)[O-])c2)cc1	-4.5	1.4	0.0	-2.8	-8.6
CCOC(=O)c1ccccc1NC(=O)CSc1nc(N)cc(=O)[nH]1	0.7	-3.6	-13.9	-0.8	-4.3
CC(C)Cn1c(CCCNC(=O)c2ccco2)nc2ccccc21	7.4	0.2	0.3	-1.1	13.5
Cc1ccc2sc(N(CCCN(C)C)C(=O)c3ccc(S(=O)(=O)N(C)C)cc3)nc2c1C	4.5	0.4	-2.2	-0.5	20.8
CCC(NC(=O)c1ccncc1)c1ccccc1 (stereo not given)	-1.2	-0.3	-2.0	-4.1	-11.6
O=C1Nc2ccc(Br)cc2C12NNc1ccccc1O2 (stereo not given)	-2.5	4.5	20.0	3.7	82.5*
O=C(NCc1cccnc1)C(=O)Nc1nc(C23CC4CC(CC(C4)C2)C3)cs1	161.5*	1.2	6.4	4.4	13.2
C=CCc1cccc(/C=N/NC(=O)C(=O)Nc2ccc(C)cc2)c1O	x	0.5	70.1*	-2.3	9.1
O=C(CCCC(=O)Nc1cccc(Br)c1)N/N=C/c1cc([N+](=O)[O-])ccc1O	12.9	-0.1	99.2*	16.3*	-6.5
O=C(NCCc1c[nH]c2ccccc12)C1CCC(Cn2c(=S)[nH]c3ccccc3c2=O)CC1 (stereo not given)	11.2	1.2	33.0	1.3	76.4*
SMILES	Beta cell apopt	PP5 primary	SKKanGAS inh	PP1 counter	CSC inhib
COc1ccc(-c2sc3ccccc3c2-c2ccc(OCCN3CCCCC3)cc2)cc1	102.9*	x	x	x	139.2*
Cc1cc(C)c(NC(=O)CN2C(=O)NC3(CCCc4ccccc43)C2=O)c(Cl)c1 (stereo not given)	-0.5	-0.4	-2.1	-3.7	x
CC1CCC2C(=O)N(c3ccc(Cc4ccncc4)cc3)C(=O)C2C1 (stereo not given)	8.3	2.0	-9.3	-2.4	-3.3
O=C1CC(N(CCc2ccccc2)C(=S)Nc2ccccc2)C(=O)N1c1ccc(Br)cc1 (stereo not given)	43.0	2.6	68.8*	5.0	-6.0
O=C(Nc1ccc(Cl)c(Cl)c1)O/N=C/c1ccncc1	17.2	0.3	56.2*	-2.2	75.3*
C(=N\Nc1nc2ccccc2[nH]1)/c1ccc2ncccc2c1	x	-0.5	-6.8	-0.2	79.2*
CC(=O)CSc1ccc(-c2nc3ccccc3[nH]2)cn1	79.1*	3.5	9.2	-1.7	43.2
COc1ccc(-c2oc3cccnc3c2C#CCO)cc1	8.0	3.1	-9.1	6.7	-9.4
c1ccc(C2(Cn3ccc4ccccc43)OCCO2)cc1	113.6*	1.5	11.6	4.8	11.0
O=C(CSc1ccc2ccccc2c1)N1CCN(c2ccc(O)cc2)CC1	2.7	1.4	6.9	-3.9	91.4*
C=CCn1c(SCN2C(=O)c3ccccc3C2=O)nc2ccc(Cl)cc2c1=O	97.9*	1.1	-2.3	2.8	2.5
O=C(/C=C/c1ccccc1)c1cc(Br)ccc(=O)c1O	16.7	2.5	98.4*	16.8*	93.3*
COc1cccc(/C=N/NC(=O)CNC(=O)COc2ccccc2)c1O	18.6	-0.5	1.8	-3.7	55.1
OC(CN1CCN(c2ccccn2)CC1)Cn1c2ccc(Cl)cc2c2cc(Cl)ccc21 (stereo not given)	2.5	5.3	43.5	-6.5	105.3*
Cc1ccc(N2C(=O)[C@@H]3C(C(=O)C(c4ccccc4)c4ccccc4)=NN[C@@H]3C2=O)cc1	-3.4	4.6	11.1	2.3	4.1
COc1cc(OC)c(C(=O)NC2CCCc3ccccc32)cc1OC (stereo not given)	3.7	1.0	1.9	1.8	6.5
COc1cc(C(=O)Oc2ccccc2/C=N/NC(=O)c2ccc(C)cc2)cc(OC)c1OC	102.5*	3.9	18.0	-1.8	13.3
C/C(=N\NC(=O)c1ccn(C)n1)c1cccc(NC(=O)c2ccncc2)c1	4.0	1.3	2.1	-2.3	-5.5
Oc1nc(Nc2ccc(F)cc2)sc1/C=C1\C=Nc2ccccc21	7.9	-1.8	55.4*	9.8	65.8
O=C(/C=C/NNC(=O)c1ccccc1)c1ccc([N+](=O)[O-])cc1	94.9*	4.7	13.0	5.9	20.2
C=CCC1(CC=C)CCCN1C(=O)c1cc(COc2ccc(F)c(F)c2)on1	7.6	2.1	-3.4	2.3	-8.3
CN[C@H]1CCc2cc(OC)c(OC)c(OC)c2-c2ccc(N(C)CC(OC)OC)c(=O)cc21	9.8	-0.4	-0.3	0.8	80.2*
CCOC(=O)c1c(NC(=O)/C=C\C(=O)O)sc(C)c1-c1ccccc1	-12.3	-2.1	3.7	3.0	0.1
COc1ccc(CCn2c(C3CCCCC3)nc3c(c(=O)c4ccccc4n3C)c2=O)cc1	x	-0.1	68.0*	16.2*	u
COc1ccc(C(C)=O)c(Oc2ccc(S(=O)(=O)N3CCOCC3)cn2)c1	-4.6	3.8	x	-5.3	x
Cc1ccc(S(=O)(=O)Nc2ccc(Cl)cc2)cc1NC(=O)c1cc2c(s1)CCCC2	7.9	4.4	53.3*	4.8	20.3
CN(CC(=O)Nc1c(Cl)cccc1Cl)C(=O)Cc1ccc(S(=O)(=O)N2CCOCC2)s1	-5.4	1.3	4.2	-4.2	-12.9
